HePTP inhibitor – inhibitors of human HePTP phosphatase, primary screen, biochemical, absorbance, leukemia target. AID 521, 2006. 110,000 tested, 0.64% active. Tyrosine-protein phosphatase non-receptor type 7 (Homo sapiens), P35236. recombinant HePTP phosphatase activity, OD absorbance. inhibition, % at 20 µM; in the data active = inhibition above about 50%
FXIIa inh mix – human factor XIIa inhibitors, primary screen, biochemical, pooled compound mixtures, fluorogenic substrate; Coagulation factor XII (Homo sapiens), P00748; purified FXIIa; inhibition, % at 5 µM; 62,000 tested, 0.2% active; AID 684, 2007
Target sequence (P00748 20-372 limits assumed): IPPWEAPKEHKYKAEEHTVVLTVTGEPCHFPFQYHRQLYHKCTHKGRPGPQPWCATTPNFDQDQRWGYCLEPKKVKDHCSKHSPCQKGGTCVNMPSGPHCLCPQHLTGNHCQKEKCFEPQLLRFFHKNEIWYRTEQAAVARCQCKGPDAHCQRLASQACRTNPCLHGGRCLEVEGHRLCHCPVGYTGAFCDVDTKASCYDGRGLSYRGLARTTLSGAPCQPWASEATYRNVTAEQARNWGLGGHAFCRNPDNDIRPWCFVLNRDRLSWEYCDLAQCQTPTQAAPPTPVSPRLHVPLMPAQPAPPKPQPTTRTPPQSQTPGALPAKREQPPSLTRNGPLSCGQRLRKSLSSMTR
Target sequence (P00748 373-615 limits assumed): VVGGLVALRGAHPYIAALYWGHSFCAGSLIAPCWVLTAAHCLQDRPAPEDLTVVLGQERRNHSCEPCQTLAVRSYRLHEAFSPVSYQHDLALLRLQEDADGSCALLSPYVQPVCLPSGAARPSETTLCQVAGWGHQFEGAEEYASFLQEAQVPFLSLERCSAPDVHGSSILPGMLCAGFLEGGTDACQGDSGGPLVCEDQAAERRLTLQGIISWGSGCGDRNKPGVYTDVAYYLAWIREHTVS
PLAP act – PLAP enzyme activators, biochemical, luminescence, HTS; activation fold at 20 µM; purified PLAP enzyme, luminescent substrate read-out; hits give high values; Alkaline phosphatase, placental type (Homo sapiens), P05187; AID 696, 2007; 96,000 tested, 1.2% active; in the data active = activation fold above about 2
FXIa mix inh – FXIa protease inhibitors in compound pools, primary screen, biochemical, 10-compound mixtures. Coagulation factor XI (Homo sapiens), P03951. purified FXIa, fluorogenic substrate, pooled mixtures. inhibition, % at 5 µM. 62,000 tested, 0.19% active;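 note: each value is inhibition by a whole ten-compound pool holding the compound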
C1s block – complement C1s protease inhibitors, primary screen, biochemical, 10-compound mixtures | Complement C1s subcomponent (Homo sapiens), P09871 | purified C1s, fluorogenic AMC substrate, pooled mixtures | mean inhibition % of two 10-compound mixtures (hits give high values), % at 5 µM (by protocol) | 62,000 tested, 0.16% active;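 active = inhibition above 20% in each of the two 10-compound mixture wells holding the compound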
Cathepsin G inh – human cathepsin G inhibitors, primary screen, biochemical, pooled compound mixtures, AMC fluorescence. 62,000 tested, 0.2% active. P08311. inhibition, % at 5 µM (by protocol). purified enzyme, AMC-tetrapeptide fluorescence;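 active = inhibition above 20% in each of the two mixture wells holding the compound; inactive = inhibition of 20% or less in either well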
Numbers stand for hits; n = inactive; x = no result given. Compounds with a hit are over-represented: about 1.4% of the library has one in this group of screens. Cut-off read from the data, not from the text of the source, unless noted: active = inhibition above about 20% (passing the limit was not always enough); inactive = the rest.

SMILES	HePTP inhibitor	FXIIa inh mix	PLAP act	FXIa mix inh	C1s block	Cathepsin G inh
COc1cc(/C=N\N2CCN(Cc3ccc(C)cc3)CC2)cc(Br)c1O	77	x	x	x	x	x
COc1ccc(-c2nnn(CC(=O)N(Cc3ccccc3Cl)C(C(=O)NCC3CCCO3)c3ccco3)n2)cc1OC (centres undefined)	x	x	2	x	x	x
CCn1c(SCC(=O)NNC(=O)Cc2ccccc2)nnc1-c1ccccc1	x	x	2.4	x	x	x
Cc1ccc2[nH]c(=O)c(C3C(C#N)=C(N)Oc4c3ccc3cccnc43)cc2c1 (centres undefined)	x	x	2.2	x	x	x
N=c1n(CCN2CCCCC2)c2ccccc2n1CC(O)c1cccc(Br)c1 (centres undefined)	n	n	2	n	n	n
Cc1ccc(/C=N\N2CCN(c3ccccc3)CC2)cc1	n	x	x	x	x	x
Cc1ccc(C(=O)CC2(O)C(=O)N(CN3CCOCC3)c3ccccc32)cc1 (centres undefined)	n	73	n	n	n	n
O=C(Nc1ccccc1F)NC1CCN(Cc2nnnn2Cc2ccc(F)cc2)CC1	n	n	n	n	n	n
COc1cccc(CNc2cc(CSc3ccc(Cl)cc3)nc(C)n2)c1	x	x	2	x	x	x
CCOc1cc(C(=S)N2CCC(C)CC2)ccc1O	n	x	x	x	x	x
CC(=O)c1ccc(NC2=NC(C)(C)Cc3ccccc32)cc1	n	x	x	x	x	x
Cc1ccc(OCCCc2c(C)n[nH]c2C)c(C)c1	n	x	x	x	x	x
Cc1ccc(/C=C2\SC(=S)N(CCS(=O)(=O)O)C2=O)cc1	n	x	x	x	x	x
CCOc1cc2c(cc1OCC)C(c1cc(OC)c(O)c(OC)c1)NCC2 (centres undefined)	n	23.8	x	n	n	n
O=C1c2ccc(Oc3ccc4c(c3)C(=O)N(c3ccc(S)cc3)C4=O)cc2C(=O)N1c1ccc(S)cc1	101.8	x	x	x	x	x
CCN(CC)c1ccc(NC(=O)/C=C\c2ccccc2Cl)cc1	104.0	x	n	x	x	x
O=C(Nc1ccc2oc(-c3ccc(Cl)c(Cl)c3)nc2c1)c1ncn[nH]1	x	x	2.6	x	x	x
CCN(CC)c1ccc(N2C(=O)c3ccc4c5c(ccc(c35)C2=O)CC4)cc1	n	x	x	x	x	x
COc1ccc(C2CC(C(F)(F)F)n3nc(C(=O)N4CCN(Cc5ccccc5)CC4)cc3N2)cc1 (centres undefined)	n	x	x	x	x	x
O=C(Nc1ncc(Cc2ccc(Cl)cc2Cl)s1)c1ccccc1	n	x	x	x	x	x
O=[N+]([O-])c1ccccc1/C=N/N/C(=N/c1ccccn1)c1ccccn1	n	x	x	x	x	x
O=C1NC(=S)N/C1=C\c1ccc(-c2cc([N+](=O)[O-])ccc2Br)o1	102	x	x	x	x	x
C=CCn1c2ccccc2n2cc(-c3ccc(C)cc3)nc12	n	x	x	x	x	x
O=C(Nc1cccnc1)C1CC(c2ccccc2O)=NO1 (centres undefined)	x	x	2	x	x	x
COc1ccc(/C=C/C(=O)Nc2ccc3nn(-c4ccc(F)cc4)nc3c2)cc1	57	x	x	x	x	x
SMILES	HePTP inhibitor	FXIIa inh mix	PLAP act	FXIa mix inh	C1s block	Cathepsin G inh
O=C(Cc1ccc(Br)cc1)Nc1cc(Cl)c(Cl)cc1Cl	n	x	x	x	x	x
CC1Oc2ccccc2N(CC(=O)Nc2ccc3c(c2)OCCO3)C1=O (centres undefined)	n	n	n	21	n	n
COc1ccccc1CNc1cc(CSc2ccc(Cl)cc2)nc(C)n1	x	x	2	x	x	x
O=C1CC(c2ccccc2)CC2=C1C(c1cccnc1)N(C(=O)c1ccccc1)c1ccccc1N2 (centres undefined)	n	x	x	x	x	x
CCCCCOC(=O)C1=C(C)NC2=C(C(=O)CCC2)C1c1cccc(Cl)c1 (centres undefined)	n	x	x	x	x	x
CC1(C)NC(=O)N(CC(O)CN2CCCCC2)C1=O (centres undefined)	n	n	n	n	n	n
Cc1cc(C)c2c(n1)nn1c(N3CCN(Cc4ccccc4)CC3)cc(C)nc21	n	n	2.1	n	n	n
O=C(Nc1ccccc1C(=O)O)c1cccc(S(=O)(=O)NC2CCCCC2)c1	n	x	x	x	x	x
COc1ccc(/C=N\N2CCN(c3ccccc3)CC2)cc1	n	x	x	x	x	x
O=c1nc(/C=C/c2ccc(-c3ccc(F)cc3)o2)cc(C(F)(F)F)[nH]1	x	x	n	x	x	x
COc1cc(NC(=O)c2cccs2)c(OC)cc1NC(=O)c1ccco1	n	n	x	n	n	n
Cc1ccc(-n2nnnc2SCC(=O)NNC(=O)c2ccco2)cc1C	x	x	2.3	x	x	x
O=C(COc1cccc2ccccc12)NNC(=O)C1CCCO1 (centres undefined)	n	x	2.2	x	x	x
CCC1=NN(C(=O)c2ccc(OC)cc2)C(O)(c2ccncc2)C1 (centres undefined)	104	x	x	x	x	x

Bioassay records deposited in PubChem BioAssay by several laboratories.
